Screens as filed in PubChem BioAssay.
Only some compounds are listed: those with a hit (about 12% of all), similar ones and a draw of the others.
L3MBTL1 block: L3MBTL1 (human) inhibition; AlphaScreen L3MBTL1–H3K9me1 peptide binding; Potency, µM (highest dose often 57.1 µM), for the others: at the top dose activity, negative = inhibition, hits mostly inhibitors; 230,000 tested, 0.66% active; AID 485360; also: % is scaled to controls: 0 for no effect and ±100 for the full control effect; nearly all actives have a fitted effect of over 60% in size
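Read-out is AlphaScreen signal from streptavidin donor and nickel chelate acceptor beads (10 ug/mL final each) bridging L3MBTL1 (50 nM) and biotinylated K9-monomethylated H3(1-15) peptide (75 nM), after 30 min compound exposure at room temperature.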
JMJD2A Tudor: inhibitors of human JMJD2A Tudor domain. AlphaScreen JMJD2A-Tudor / H3K4me3 peptide binding. Potency, µM (titrated, usually from 114 µM), inactives show at the highest dose activity change, negative = inhibition, usual class: inhibitors. 390,000 tested, 4.4% active; also: % is scaled to controls: 0 for no effect and ±100 for the full control effect; nearly all actives have a fitted effect of over 50% in size
Target sequence (O75164 whole entry, looked up, the tested form may be a part): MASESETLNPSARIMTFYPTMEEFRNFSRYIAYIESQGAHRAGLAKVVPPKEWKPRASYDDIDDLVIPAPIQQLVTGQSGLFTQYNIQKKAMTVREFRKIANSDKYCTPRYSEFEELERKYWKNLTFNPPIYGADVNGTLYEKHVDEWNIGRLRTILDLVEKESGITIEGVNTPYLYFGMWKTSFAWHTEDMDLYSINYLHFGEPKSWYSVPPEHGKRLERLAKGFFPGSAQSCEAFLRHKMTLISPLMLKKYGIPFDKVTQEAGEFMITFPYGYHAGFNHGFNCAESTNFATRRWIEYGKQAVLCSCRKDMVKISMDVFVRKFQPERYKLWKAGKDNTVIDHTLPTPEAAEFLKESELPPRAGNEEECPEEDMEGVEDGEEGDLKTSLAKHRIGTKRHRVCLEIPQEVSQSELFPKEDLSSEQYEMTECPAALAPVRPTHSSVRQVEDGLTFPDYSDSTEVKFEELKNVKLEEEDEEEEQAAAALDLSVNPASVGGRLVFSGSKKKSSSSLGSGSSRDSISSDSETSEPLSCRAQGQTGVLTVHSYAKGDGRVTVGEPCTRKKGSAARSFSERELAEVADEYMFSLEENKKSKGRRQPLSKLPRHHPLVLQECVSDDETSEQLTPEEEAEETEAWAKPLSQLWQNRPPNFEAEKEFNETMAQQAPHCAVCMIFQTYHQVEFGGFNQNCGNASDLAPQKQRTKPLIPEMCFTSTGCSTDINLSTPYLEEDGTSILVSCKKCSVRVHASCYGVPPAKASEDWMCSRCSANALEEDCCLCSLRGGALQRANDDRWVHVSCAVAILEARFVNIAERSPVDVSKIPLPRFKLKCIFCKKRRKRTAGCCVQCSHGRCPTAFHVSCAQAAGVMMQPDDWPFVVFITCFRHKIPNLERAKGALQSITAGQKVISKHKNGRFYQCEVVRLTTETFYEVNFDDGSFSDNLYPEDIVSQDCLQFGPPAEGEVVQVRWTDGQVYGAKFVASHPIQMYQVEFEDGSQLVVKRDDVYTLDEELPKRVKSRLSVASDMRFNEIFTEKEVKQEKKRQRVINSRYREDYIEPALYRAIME
Sfp PPTase inh: Sfp phosphopantetheinyl transferase inhibition; Biochemical Sfp PPTase activity, qHTS; Potency, µM, for the others: largest response in the series, negative = inhibition, most hits filed as inhibitors; 310,000 tested, 3.5% active;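 also: the enzyme is Sfp with the accession as filed and its product quenches rhodamine fluorescence; 0% = enzyme reaction without inhibitor and -100% = no enzyme wells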
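Fluorescence-quenching assay with 15 nM Sfp, 5 uM rhodamine-CoA and 12.5 uM BHQ-2-labelled ybbR peptide in pH 7.6 Hepes/MgCl2 buffer. Enzyme was pre-incubated with compound for 15 min at room temperature. Rate was taken from the 30-min fluorescence change (525/598 nm).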
G9a block: inhibitors of human histone lysine methyltransferase G9a; G9a H3K9 monomethylation, AlphaScreen, 2 h; Potency, µM (doses to about 102 µM), inactives show at the top dose activity, negative = inhibition, usual class: inhibitors; AID 504332; 350,000 tested, 8.8% active; Q96KQ7; also: % is scaled to controls: 0 for no effect and ±100 for the full control effect; nearly all actives have a fitted effect of over 75% in size
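G9a (20 nM) preincubated 15 min RT with compounds, then 500 nM biotinylated H3K9 peptide and 20 uM SAM added; 2 h RT reaction. Monomethyl-H3K9 product detected by AlphaScreen with anti-H3K9me1 antibody, streptavidin donor and anti-rabbit IgG acceptor beads.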
HP1b chromo inh: HP1-beta chromodomain-methylated histone interaction inhibition. AlphaScreen HP1-beta / biotin-H3K9me3 peptide binding. P83916. 390,000 tested, 0.56% active. Potency, µM (titrated, usually from 114 µM), for the others: top-dose activity change, negative = inhibition, most hits filed as inhibitors; also: nearly all actives have a fitted effect of over 70% in size
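HP1-beta protein (50 nM final) preincubated 30 min at room temperature with biotinylated H3(1-18)K9me3 peptide (50 nM) in PBS pH 7.4, 0.01% Tween-20, then compound added for 30 min. AlphaScreen streptavidin donor/nickel chelate acceptor beads (10 ug/mL final), 30 min dark, luminescence read.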
BAZ2B inh: inhibitors of human BAZ2B bromodomain; Potency, µM (doses to about 114 µM), inactives show at the highest dose activity change, negative = inhibition, hits mostly inhibitors; 360,000 tested, 4.4% active; AlphaScreen BAZ2B-H3K14Ac peptide displacement; AID 504333; also: % is scaled to controls: 0 for no effect and ±100 for the full control effect; nearly all actives have a fitted effect of over 60% in size
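Compounds, titrated to a top concentration of 110 uM, were incubated 30 min at room temperature with preformed BAZ2B/acetyl-K14 H3 peptide complex (50 nM each). Proximity signal was measured by AlphaScreen after 20 min with beads.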
* hit, by the source's call; u = inconclusive; x = not tested or not shown; ! = repeats disagree; [ ] = another dose, or the depositor's remark. Calls follow the shape of the dose curve; as a rule, active = well fitted curve in the direction sought with a large enough effect; inconclusive = small, poorly fitted or top-dose-only effect, or another doubt; inactive = no such curve, though single readings can be large; an effect the other way counts as inactive or inconclusive. Potency is read from the fitted curve at half-maximal effect.

SMILES	L3MBTL1 block	JMJD2A Tudor	Sfp PPTase inh	G9a block	HP1b chromo inh	BAZ2B inh
O=C(NC1CCCCC1)c1ccc(-c2ccccc2[N+](=O)[O-])o1	x	u	-7%	u	-5%	u
CC1CC(NC(=O)Cc2ccc(Br)cc2)CC(C)(C)C1 (stereo not drawn)	6%	40µM*	13%	-7%[59 µM]	8%	12%
S=c1[nH]ncn1-c1ccccn1	9%	20µM*	22µM*	u	u	u
CCNC(=O)CSc1nnc(-c2ccccc2)n1-c1ccc(OCC)cc1	x	-1%	-4%	50µM*	26%	u
S=c1[nH]nc(-c2cc(-c3ccccc3)n[nH]2)n1/N=C/c1ccc(Cl)cc1	-7%	-31%	-5%	u	25%	-21%
Cc1occc1-c1nnc(SCc2nnc(-c3ccc(Cl)cc3)o2)n1C	-7%	-35%[11.4 µM]	-29%	79µM*	u	-21%
Cc1c(Cl)cccc1NC(=O)NCc1ccc(F)cc1	-3%	-8%	3%	50µM*	11%	-5%
COc1cccc(CN2CCN(Cc3cccc(Br)c3)CC2)c1OC	x	3.2µM*	-28%	u	22µM*	20µM*
COc1ccc2[nH]c3c(c2c1)CCN1C(=O)N([C@@H](C)C(=O)NCc2ccccc2)C(=O)[C@]31C	-10%	-29%	-2%	x	11%	4%[57.1 µM]
CN(c1nnc(N)s1)C1CCCCC1	3%	-1%	4%	40µM*	41%	-1%
COc1ccccc1NC(=O)CSC1=Nc2ccccc2C2=NC(CCC(=O)NCc3cccs3)C(=O)N12 (stereo not drawn)	x	-3%	x	9%[59 µM]	24%	-6%
Cc1oc(-c2cccc(Cl)c2)nc1CSc1nnc(C)n2c1cc1occc12	x	-10%	x	-4%[59 µM]	31%	-11%
COc1cc(/C=C2/N=C(C3CCCCC3)OC2=O)cc(OC)c1OC	x	u	u	-47%[59 µM]	60%	15%
CCN(Cc1ccccc1)C(=O)C(CC(C)C)NS(=O)(=O)c1ccc2c(c1)CCN2C(C)=O (stereo not drawn)	x	-16%	x	2%[59 µM]	12%	x
CC1(C)C2([N+](=O)[O-])CN3CC1([N+](=O)[O-])CN(C2)C3c1ccc(O)c(O)c1 (stereo not drawn)	x	u	-6%	22µM*	15%	-17%
CN(C)c1ccc(CN(C(=O)/C=C/c2ccccc2Cl)C2CCS(=O)(=O)C2)cc1 (stereo not drawn)	-20%	45µM*	1%	-132%[59 µM]	-32%	25µM*
CCOc1ccc(C(=O)NCCc2csc(-c3ccc(C(F)(F)F)cc3)n2)cc1OCC	x	-5%	x	20%[59 µM]	15%[57 µM]	4%
CC1=NN(c2ccccc2)C(=O)/C1=C\c1cn(-c2ccccc2)nc1C	-24%	u	10%	u	8.9µM*	x
O/N=C(/c1ccccc1)c1cc2cc(Br)cc(Br)c2o1	x	-4%	-1%	2%	17%	-9%
CCCCn1c(-c2ccc([N+](=O)[O-])cc2)n[nH]c1=S	3%	7.9µM*	-8%	u	u	-5%
Cc1ccccc1-n1c(SCC(=O)c2c(N)n(C3CC3)c(=O)[nH]c2=O)nnc1N1CCOCC1	2%	-11%	x	10µM*	21%	-2%
CN(C)S(=O)(=O)c1ccc2c(c1)N(CC(=O)N1CCN(c3cccc(Cl)c3)CC1)CCS2	x	-20%	x	-4%[59 µM]	18%[57 µM]	-2%
Cc1cc2c(cc1S(=O)(=O)N1CCN(c3cccc(C)c3C)CC1)OCC(=O)N2	-3%	-8%	-6%	x	23%	15%
Cc1ccc(O)c(CN(C)Cc2cc(C)ccc2O)c1	x	u	x	x	-5%	x
COc1ccc(Cc2n[nH]c(=S)n2N)cc1OC	1%	7.9µM*	20µM*	3.2µM*	u	u
SMILES	L3MBTL1 block	JMJD2A Tudor	Sfp PPTase inh	G9a block	HP1b chromo inh	BAZ2B inh
CC1=C(C(=O)OC2CCCC2)C(c2ccc(Cl)cc2)CC(=O)N1 (stereo not drawn)	x	4%	x	7%[59 µM]	33%	-7%
CC(=O)N1c2ccccc2NC2=C(C(=O)CCC2)C1c1ccco1 (stereo not drawn)	-16%	-13%	25µM*	u	4%	u
Cc1ccc2nc(C)c(CN3CCN(c4ccc([N+](=O)[O-])cc4Cl)CC3)n2c1	x	x	-2%	50µM*	x	40µM*
Cc1onc(-c2ccccc2)c1C(=O)O/N=C(\N)c1ccc([N+](=O)[O-])o1	-12%	-32%	20%	45µM*	15%	-38%
N#Cc1c(SCC(=O)Nc2cccc(F)c2)sc2c(O)cc(=O)[nH]c12	x	-18%	56µM*	u	14%	-34%
COc1cccc(N2CCN(C(=O)c3cccn3-c3nnc(N4CCCC4)s3)CC2)c1	x	-21%	x	-2%[59 µM]	13%	u
CSc1ccc(/C=N/n2c(C3CCCCC3)n[nH]c2=S)cc1	x	u	-7%	11µM*	u	u
CCOc1ccccc1N1CCN(S(=O)(=O)CC)CC1	-1%	-18%	-18%	40µM*	9%	-4%
Cc1ccc(C(=O)c2cc3c(cc2[N+](=O)[O-])OCCO3)cc1	-24%	u	-16%	u	-18%	56µM*
O=C1C=C(O)c2cccc(O)c2C1=O	x	u	-6%	-139%[59 µM]	12%	u
CC(C)[C@H]1C=C(C(=O)O)O[C@@H](OCc2ccc(CO)cc2)C1	x	89µM*	7%	u	25%	u
C=C1C[C@H](OC(=O)C(C)(O)CCl)C2C(=C)C(=O)O[C@@H]2C2C1C[C@H](O)[C@]2(O)CCl (stereo partly drawn)	x	x	6%	x	x	x
Cc1ccc(CN2CCCN(CC(=O)Nc3ccc(C)cc3C)S2(=O)=O)cc1	x	11%	x	u	56%	4%
CC1=C(c2ccc(C(C)C)cc2)S(=O)(=O)N=C1N1CCN(c2ccccc2F)CC1	x	-12%	x	u	43%	-23%
Cc1cccc(C)c1OCC(=O)Nc1c(C(=O)c2ccc(Br)cc2)oc2ccccc12	x	9%	x	7%[59 µM]	66%	0%
CCCCNc1nc(C)nc2c1nc(-c1ccccc1)n2CCN(C)C	x	x	14%	x	x	x
COc1ccc(-c2c(C#Cc3ccc(N(C)C)cc3)c3ccccc3n2C)cc1	-25%	56µM*	x	x	u	x
COc1ccc(C2CC(=O)N(CC(=O)Nc3cccc(C)c3C)c3ccccc3S2)cc1OC (stereo not drawn)	x	-25%	x	-5%[59 µM]	4%	-5%
CCOc1ccc(-n2c(CCc3ccccc3)n[nH]c2=S)cc1	-10%	16µM*	-14%	u	5%	-15%
